Test results as given in PubChem BioAssay (NCI).
This is part of a sample that, as a whole, favours compounds with a hit. Of some 79,000 tested, about 15% had one in any assay. Unmarked numbers belong to inactive results. Active and inactive are the calls of the source. Cut-off read from the data, not from the text of the source: active = growth inhibition above about 70%; inactive = the rest.

Tests used:
[1] = NCI Yeast Anticancer Drug Screen. Data for the rad50 strain (AID 155);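 note: 0% = growth of vehicle-only cultures of the same strain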; settings: S. cerevisiae rad50 strain growth inhibition, hits give high values
Summary of the method: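 Readout: growth inhibition relative to vehicle-treated cultures. Compound exposure was carried out in a genetically defined yeast strain deficient in DNA damage repair.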

[2] = NCI Yeast Anticancer Drug Screen. Data for the mec2-1 strain (AID 157); settings: S. cerevisiae mec2-1 strain, hits give high values
Summary of the method: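 Strain: mec2-1 (DNA repair/cell cycle alteration). Compound exposure, then growth measured; inhibition expressed relative to vehicle.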

[3] = NCI Yeast Anticancer Drug Screen. Data for the sgs1 mgt1 strain (AID 161);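 note: 0% = growth of cultures given vehicle only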; settings: S. cerevisiae sgs1 mgt1 strain, hits give high values
Summary of the method: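 Inhibition of yeast growth, normalised to vehicle-treated controls, is reported for a strain bearing genetic alterations in DNA damage repair.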

[4] = NCI Yeast Anticancer Drug Screen. Data for the cln2 rad14 strain (AID 165);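 note: 0% = growth equal to vehicle treated cultures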; settings: S. cerevisiae cln2 rad14 strain, hits give high values
Summary of the method: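 Compounds are applied to the cln2 rad14 yeast strain, and growth is then compared with that of vehicle-treated cultures to give inhibition.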

[5] = NCI Yeast Anticancer Drug Screen. Data for the bub3 strain (AID 167); settings: S. cerevisiae bub3 mutant strain, hits give high values
Summary of the method: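 Readout: yeast growth inhibition, expressed relative to vehicle-only wells. The test organism is a mutant strain from a panel with lesions in DNA repair or checkpoint genes.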

[6] = NCI Yeast Anticancer Drug Screen. Data for the mlh1 rad18 strain (AID 175); settings: S. cerevisiae mlh1 rad18 strain growth inhibition, hits give high values
Summary of the method: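 Read-out is yeast growth inhibition, calculated against vehicle-only controls. The compound was applied to a strain engineered with DNA damage repair alterations.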

[7] = at 5.0 µM (retest, dose inferred, filed as 0.5)
[8] = at 50.0 µM (retest, dose inferred, filed as 5.0)

| SMILES | growth inhibition [1, 7] [%] | growth inhibition [1, 8] | growth inhibition ([1]; at 50.0 µM) | growth inhibition [2, 7] [%] | growth inhibition [2, 8] | growth inhibition ([2]; at 50.0 µM) | growth inhibition [3, 7] [%] | growth inhibition [3, 8] | growth inhibition ([3]; at 50.0 µM) | growth inhibition [4, 7] [%] | growth inhibition [4, 8] | growth inhibition ([4]; at 50.0 µM) | growth inhibition [5, 7] [%] | growth inhibition [5, 8] | growth inhibition ([5]; at 50.0 µM) | growth inhibition [6, 7] [%] | growth inhibition [6, 8] | growth inhibition ([6]; at 50.0 µM) |
| --- | --- | --- | --- | --- | --- | --- | --- | --- | --- | --- | --- | --- | --- | --- | --- | --- | --- | --- |
| CNC(=O)OCc1c(COC(=O)NC)c2n(c1C)-c1ccccc1CCC2 | 23 | 35% | 85.8% (active) | 11 | 70% (active) | 89.6% (active) | 38 | 75% (active) | 90% (active) | 38 | 56% | 88.9% (active) | 50 | 77% (active) | 87.5% (active) | 15 | 43% | 87.6% (active) |
| Cc1cc(N(CCCOS(C)(=O)=O)CCCOS(C)(=O)=O)ccc1C=Nc1cc(Br)c(O)c(Br)c1 | -5 | 33% | 41% | 36 | 7% | 21.3% | -3 | 27% | 86.1% (active) | -3 | -5% | 4.8% | 0 | 41% | 34.8% | -2 | 41% | 68.4% |
| O=C(O)/C(Cl)=C(\Cl)C(=O)Nc1c(Cl)cccc1Cl | -9 | 7% | 19.1% | -3 | -7% | 51.1% | -13 | 6% | 38.2% | 1 | 5% | 36.4% | 3 | 2% | 29.2% |  |  |  |
| CC1CCCC(C(c2c[nH]c3ccccc23)c2c[nH]c3ccccc23)C1=O (stereo unspecified) | 1 | 98% (active) | 96.8% (active) | 1 | 98% (active) | 58.6% | 3 | 97% (active) | 79.7% (active) | 0 | 98% (active) | 76.3% (active) | -11 | 96% (active) | 46% | -5 | 98% (active) | 97.2% (active) |
| O=C(CCCCOCCCCC(=O)OCC1CCCO1)OCC1CCCO1 (stereo unspecified) | -1 | -2% | 9.1% | 0 | 2% | 16.9% | -91 | 4% | 45% | 2 | -9% | 10.3% | -4 | -3% | 13.5% |  |  |  |
| CCOC(=O)Nc1cc2c(c(N)n1)N=C(c1ccccc1)CN2 | 6 | 34% | 36.3% | -25 | 35% | -3.7% | -13 | 89% (active) | 37.2% | 11 | 33% | 17.9% | 22 | 80% (active) | 47.1% | 10 | 52% | 18.1% |
| Cc1ccc(O)c(N=Nc2ccc(Cl)cc2)c1 | 0 | 2% | -3.95% | 4 | -2% | -1.95% | -3 | 17% | -20.8% | 1 | -8% | 7.2% | 1 | -8% | 4.4% | -3 | -1% | -23.2% |
| OC(CCl)c1ccc2ccc3c(c2c1)Nc1ccccc1S3 (stereo unspecified) | 0 | 80% (active) | 80.4% (active) | -1 | 88% (active) | 97.2% (active) | 2 | 83% (active) | 97.2% (active) | -1 | 75% (active) | 78.8% (active) | 4 | 87% (active) | 87.9% (active) |  |  |  |
| COc1ccc(I)c(C=NC2CCCCC2)c1C | 41 | 94% (active) | 97.2% (active) | 16 | 82% (active) | 91.5% (active) | 41 | 92% (active) | 99% (active) | 1 | 88% (active) | 41.8% | 35 | 94% (active) | 89.4% (active) | 27 | 93% (active) | 94.7% (active) |
| CN(C)CC(C)(CN(C)C)C(=O)/C=C/c1ccc(Cl)c(Cl)c1 | 27 | 98% (active) | 99.7% (active) | 18 | 99% (active) | 99.8% (active) | 38 | 98% (active) | 99.8% (active) | 13 | 99% (active) | 99% (active) | 12 | 100% (active) | 99.5% (active) | 41 | 99% (active) | 99.6% (active) |
